The supplement of paper PMC6555819

What was measured:
Test in all cases: PBM binding z-score (relative to random genomic background probes); higher = stronger binding; sequences stand for … in GC…GCGATTGACAGCGTAGAATGAAGG
[1] = system: FXR:RXRa (NR concentration 270 nM, RXRa partner concentration 90 nM)
How it was run: (§1)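 Probes were double-stranded and carried 34-nt variable regions with direct-repeat seeds, single-nucleotide variants, half-site ablations and random human genomic background sequences, printed on custom Agilent 4×180K protein-binding microarrays. Arrays were incubated 1 h with ligand-free nuclear receptor dimers in PBS pH 7.4, 2% milk, 0.02% Triton X-100, 1 mM DTT, 0.2 mg/mL BSA and 0.4 mg/ml salmon testes DNA. Antibodies against each partner (one per run) detected binding, and scanned fluorescence was regression-normalized. Binding z-scores use the random background probes as reference.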

[2] = system: LXRa:RXRa (NR concentration 270 nM, RXRa partner concentration 90 nM)
How it was run: as §1

[3] = system: LXRa homodimer (NR concentration 270 nM)
How it was run: as §1

[4] = system: LXRb:RXRa (NR concentration 270 nM, RXRa partner concentration 90 nM)
How it was run: as §1

[5] = system: LXRb homodimer (NR concentration 270 nM)
How it was run: as §1

[6] = system: PPARa:RXRa (NR concentration 270 nM, RXRa partner concentration 90 nM)
How it was run: as §1

[7] = system: PPARg:RXRa (NR concentration 180 nM, RXRa partner concentration 90 nM)
How it was run: as §1

[8] = system: PPARg:RXRa 270nM:90nM, anti-RXR (NR concentration 270 nM, RXRa partner concentration 90 nM)
How it was run: as §1

[9] = system: PPARg:RXRa 30nM:10nM, anti-RXR (NR concentration 30 nM, RXRa partner concentration 10 nM)
How it was run: as §1

[10] = system: PPARg:RXRa 90nM:30nM, anti-RXR (NR concentration 90 nM, RXRa partner concentration 30 nM)
How it was run: as §1

| Sequence | PBM binding z-score [1] | PBM binding z-score [2] | PBM binding z-score [3] | PBM binding z-score [4] | PBM binding z-score [5] | PBM binding z-score [6] | PBM binding z-score [7] | PBM binding z-score [8] | PBM binding z-score [9] | PBM binding z-score [10] |
| --- | --- | --- | --- | --- | --- | --- | --- | --- | --- | --- |
| CCTACTGGGCCAAGGTCCTTGATCAGTCAAAGCA | -2.77 | -0.638 | -0.83 | -0.659 | -1.31 | 0.607 | 0.83 | 1.73 | -0.152 | 0.845 |
| AATACAGGGTCATCATAGGCCAGAGTACGCACAG | 6.85 | 6.83 | 2.28 | 4.77 | 1.57 | 5.63 | 6.31 | 5.66 | 2.51 | 4.41 |
| GGAACCAGGGCAAAGTTGATAGCATCTGTCGACG | 0.769 | 0.723 | -0.0781 | 0.931 | 0.32 | 4.38 | 7.33 | 7.61 | 6.29 | 7.86 |
| CCTACTGGGCCAAAGGGCATTGATTCCAATGCTC | 0.0219 | 0.199 | -0.482 | 0.36 | -1.02 | 4.61 | 10.3 | 9.18 | 8.24 | 9.29 |
| TCATATAGGTAAATGCTACGTGAAAGTCCGATCT | 0.931 | 0.681 | 0.145 | 0.726 | 0.254 | 0.91 | 0.924 | 2.02 | 3.64 | 2.58 |
| CGAACTAGGTCATTGACTGGACAGTGAATAGTAA | 4.77 | 2.75 | 0.235 | 1.83 | -0.381 | 4.74 | 7.36 | 6.43 | 3.34 | 5.78 |
| ATCGAAAGGTCGAGCTGAGTATAGAGAAAGGGAA | 4.53 | 3.69 | -0.419 | 2.54 | 0.538 | 4.36 | 2.96 | 3.02 | 1.22 | 1.96 |
| CCGACTGGGGCATAAGGTTAGCATAAGCCAGCCC | -0.404 | -0.371 | -0.738 | -0.254 | -1.19 | 1.04 | 1.7 | 2.32 | 0.353 | 1.83 |
| AGAATGAAGTTATTAAGATCAGGGAATTGCGGTC | -0.377 | -0.535 | -0.241 | -0.514 | -0.42 | -0.386 | 0.173 | -0.222 | 0.106 | 0.114 |
| CCTTACGGGTCAAGCTTATAGCACGGGTGGTACG | 5.81 | 3.52 | -0.087 | 3.04 | 0.0884 | 4.93 | 4.12 | 4.65 | 1.87 | 3.43 |
| ATCTCTAGGTAACCAAGTTCAGTAAATGCCGAAC | 0.686 | 1.04 | 1.15 | 1.1 | 0.894 | 1.29 | 0.842 | 1.1 | 0.556 | 0.989 |
| CCTAGCAGGCCATTCTGGGTCACTCAAGGCTTGA | 2.69 | 4.53 | 0.0938 | 2.17 | -0.726 | 2.61 | 0.687 | 1.16 | -0.704 | 0.4 |
| GCTTTTAGATCAAGGTTAAGAAAGACTAAGCTAA | 0.411 | 1.15 | -0.245 | 0.993 | 0.252 | 1.49 | 0.495 | 1.1 | 0.053 | 0.706 |
| TCCTGTAGATCAAAGGTTAAGAAAGCCGAAGCCT | 1.59 | 2.18 | -0.208 | 2.2 | -0.193 | 4.17 | 7.57 | 7.55 | 8.09 | 8.13 |
| AATACAGGGTCATAGTAGGCCAGAGTACGCACAG | 7.09 | 6.14 | 2.31 | 4.62 | 1.5 | 5.82 | 6.42 | 5.33 | 2.62 | 4.34 |
| TAGCCTAGGTCAGATCGCGCCAGTATACGCTATA | 1.75 | 0.937 | -0.15 | 1.09 | -0.19 | 1.63 | 0.856 | 0.842 | 0.125 | 0.595 |
| GCTAGTTGGTCAGTAAAAGGTCACACGCCGGTCG | 3.48 | 4.98 | 4.69 | 4.1 | 0.629 | 4.52 | 3.32 | 4.66 | 2.53 | 4.53 |
| ATATGTAGGTTAAGGATCATTCAGGTTGGTTCGC | 0.726 | 1.25 | 0.404 | 1.18 | 0.352 | 4.46 | 8.08 | 7.41 | 6.08 | 8.34 |
| CCCAGCAGGCCAGGGTCACTCAAGCATTTCGCTT | 2.03 | 1.48 | -0.513 | 1.61 | -0.79 | 2.8 | 0.0881 | 0.885 | -1.03 | 0.0104 |
| GCTAGTTGGCCAGTAAAAGGTCACACACCGGTCG | 2.93 | 4.16 | 3.87 | 4.02 | 0.221 | 4.29 | 1.91 | 3.48 | 1.25 | 2.46 |
| CCGAGTAGGTTATGGGGCATACAGGCAACGGTGA | 0.216 | 0.557 | -0.0431 | 0.599 | -0.226 | 2.3 | 3.69 | 4.52 | 2.65 | 4.38 |
| TAGCCTAGGTCATGCGGGCAAGTATAGTGTCGGC | 4.44 | 3.3 | 0.517 | 1.94 | -0.137 | 3.73 | 2.32 | 2.59 | 0.322 | 1.54 |
| AGAATGAGATTAAGATCAGGGAAACAGAATACAT | -0.282 | -0.601 | -0.0604 | -0.466 | -0.594 | -0.494 | 0.75 | -0.304 | 0.17 | -0.228 |
| CCTAGTTGGTCAATGTCACACACGCTATAGGTAC | 0.436 | 0.678 | 0.613 | 1.1 | 1.1 | 0.77 | 1.17 | 0.745 | 0.448 | 0.257 |
